Measurements published in the supplement of paper PMC8975748.
Where a name gives a salt, the structure may show the parent alone. ± gives the standard deviation of the averaged measurements.

Tests used:
[1] = tested on: Saccharomyces cerevisiae BY4741 SeMeCo community; test: mean cell size (pixel area) (pixels); higher = larger cells; settings: 10 µM; 24 h; SM minimal medium
Procedure, shortened: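 Mean cell pixel area per well was measured in a four-plasmid fluorescent community of Saccharomyces cerevisiae BY4741, where every plasmid complements one auxotrophy and carries a fluorescent marker. Cells from an overnight preculture at OD600 = 1.0 were diluted to OD600 = 0.3 and dispensed at 70 µl into 384-well plates acoustically predosed with drug to a final 10 µM in SM medium. Incubation lasted 24 h, followed by paraformaldehyde fixation, automated confocal imaging and analysis in Harmony. Reported figures are averaged over 3 replicates. Same SeMeCo high-content imaging drug screen: Selleck FDA-approved drugs at 10 µM, 24 h in SM medium, 384-well plates, 3 replicates.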

[2] = tested on: Saccharomyces cerevisiae BY4741 SeMeCo community; test: z-score of prototroph abundance vs DMSO median; higher = larger share of this subpopulation than in DMSO controls; settings: 10 µM; 24 h; SM minimal medium; subpopulation (auxotrophy): Prototroph
Procedure, shortened: (§1)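 Automated confocal microscopy of paraformaldehyde-fixed cells was used to follow a Saccharomyces cerevisiae BY4741 community carrying four plasmids, each restoring one auxotrophy and encoding a distinct fluorescent protein. The community was pre-grown overnight to OD600 1.0, diluted to 0.3, and added at 70 µl to 384-well plates acoustically predosed with library drugs (10 µM final) for 24 h of growth in minimal SM medium. Single-auxotroph fluorescent strains set thresholds and autofluorescence correction, and each subpopulation's abundance was scored as a z-score against the vehicle-well median.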

[3] = tested on: Saccharomyces cerevisiae BY4741 SeMeCo community; test: z-score of subpopulation abundance vs DMSO median, subpopulation auxotrophic for M; higher = larger share of this subpopulation than in DMSO controls; settings: 10 µM; 24 h; SM minimal medium; subpopulation (auxotrophy): M
Procedure, shortened: as §1

[4] = tested on: Saccharomyces cerevisiae BY4741 SeMeCo community; test: z-score of subpopulation abundance vs DMSO median, subpopulation auxotrophic for L; higher = larger share of this subpopulation than in DMSO controls; settings: 10 µM; 24 h; SM minimal medium; subpopulation (auxotrophy): L
Procedure, shortened: as §1

[5] = tested on: Saccharomyces cerevisiae BY4741 SeMeCo community; test: z-score of subpopulation abundance vs DMSO median, subpopulation auxotrophic for U; higher = larger share of this subpopulation than in DMSO controls; settings: 10 µM; 24 h; SM minimal medium; subpopulation (auxotrophy): U
Procedure, shortened: as §1

[6] = tested on: Saccharomyces cerevisiae BY4741 SeMeCo community; test: z-score of subpopulation abundance vs DMSO median, subpopulation auxotrophic for H; higher = larger share of this subpopulation than in DMSO controls; settings: 10 µM; 24 h; SM minimal medium; subpopulation (auxotrophy): H
Procedure, shortened: as §1

[7] = tested on: Saccharomyces cerevisiae BY4741 SeMeCo community; test: z-score of subpopulation abundance vs DMSO median, subpopulation auxotrophic for LU; higher = larger share of this subpopulation than in DMSO controls; settings: 10 µM; 24 h; SM minimal medium; subpopulation (auxotrophy): LU
Procedure, shortened: as §1

[8] = tested on: Saccharomyces cerevisiae BY4741 SeMeCo community; test: z-score of subpopulation abundance vs DMSO median, subpopulation auxotrophic for LM; higher = larger share of this subpopulation than in DMSO controls; settings: 10 µM; 24 h; SM minimal medium; subpopulation (auxotrophy): LM
Procedure, shortened: as §1

[9] = tested on: Saccharomyces cerevisiae BY4741 SeMeCo community; test: z-score of subpopulation abundance vs DMSO median, subpopulation auxotrophic for HM; higher = larger share of this subpopulation than in DMSO controls; settings: 10 µM; 24 h; SM minimal medium; subpopulation (auxotrophy): HM
Procedure, shortened: as §1

[10] = tested on: Saccharomyces cerevisiae BY4741 SeMeCo community; test: z-score of subpopulation abundance vs DMSO median, subpopulation auxotrophic for HU; higher = larger share of this subpopulation than in DMSO controls; settings: 10 µM; 24 h; SM minimal medium; subpopulation (auxotrophy): HU
Procedure, shortened: as §1

[11] = tested on: Saccharomyces cerevisiae BY4741 SeMeCo community; test: z-score of subpopulation abundance vs DMSO median, subpopulation auxotrophic for UM; higher = larger share of this subpopulation than in DMSO controls; settings: 10 µM; 24 h; SM minimal medium; subpopulation (auxotrophy): UM
Procedure, shortened: as §1

[12] = tested on: Saccharomyces cerevisiae BY4741 SeMeCo community; test: z-score of subpopulation abundance vs DMSO median, subpopulation auxotrophic for HL; higher = larger share of this subpopulation than in DMSO controls; settings: 10 µM; 24 h; SM minimal medium; subpopulation (auxotrophy): HL
Procedure, shortened: as §1

[13] = tested on: Saccharomyces cerevisiae BY4741 SeMeCo community; test: z-score of subpopulation abundance vs DMSO median, subpopulation auxotrophic for HLU; higher = larger share of this subpopulation than in DMSO controls; settings: 10 µM; 24 h; SM minimal medium; subpopulation (auxotrophy): HLU
Procedure, shortened: as §1

[14] = tested on: Saccharomyces cerevisiae BY4741 SeMeCo community; test: z-score of subpopulation abundance vs DMSO median, subpopulation auxotrophic for HLM; higher = larger share of this subpopulation than in DMSO controls; settings: 10 µM; 24 h; SM minimal medium; subpopulation (auxotrophy): HLM
Procedure, shortened: as §1

[15] = tested on: Saccharomyces cerevisiae BY4741 SeMeCo community; test: z-score of subpopulation abundance vs DMSO median, subpopulation auxotrophic for HUM; higher = larger share of this subpopulation than in DMSO controls; settings: 10 µM; 24 h; SM minimal medium; subpopulation (auxotrophy): HUM
Procedure, shortened: as §1

[16] = tested on: Saccharomyces cerevisiae BY4741 SeMeCo community; test: z-score of subpopulation abundance vs DMSO median, subpopulation auxotrophic for LUM; higher = larger share of this subpopulation than in DMSO controls; settings: 10 µM; 24 h; SM minimal medium; subpopulation (auxotrophy): LUM
Procedure, shortened: as §1

[17] = tested on: Saccharomyces cerevisiae BY4741 SeMeCo community; test: z-score of subpopulation abundance vs DMSO median, subpopulation auxotrophic for HLUM; higher = larger share of this subpopulation than in DMSO controls; settings: 10 µM; 24 h; SM minimal medium; subpopulation (auxotrophy): HLUM
Procedure, shortened: as §1

| Structure (SMILES) | mean cell size [1] | z-score of prototroph abundance [2] | z-score of subpopulation abundance [3] | z-score of subpopulation abundance [4] | z-score of subpopulation abundance [5] | z-score of subpopulation abundance [6] | z-score of subpopulation abundance [7] | z-score of subpopulation abundance [8] | z-score of subpopulation abundance [9] | z-score of subpopulation abundance [10] | z-score of subpopulation abundance [11] | z-score of subpopulation abundance [12] | z-score of subpopulation abundance [13] | z-score of subpopulation abundance [14] | z-score of subpopulation abundance [15] | z-score of subpopulation abundance [16] | z-score of subpopulation abundance [17] |
| --- | --- | --- | --- | --- | --- | --- | --- | --- | --- | --- | --- | --- | --- | --- | --- | --- | --- |
| CCOC(=O)c1c(CSc2ccccc2)n(C)c2cc(Br)c(O)c(CN(C)C)c12 [Arbidol HCl] | 12.6 ± 0.16 | -0.66 | 0.41 | -0.99 | 1.69 | 0.13 | -0.24 | -0.98 | 0.29 | 0.91 | 0.68 | -0.66 | 0.12 | 0.87 | 0.09 | -0.37 | 0.15 |
| Cc1ccc(Sc2ccccc2N2CCNCC2)c(C)c1 [Vortioxetine] | 12.18 ± 0.097 | 0.02 | 0.08 | -0.09 | -0.12 | -0.14 | -0.19 | -0.16 | -0.01 | 0.9 | 0.26 | 0.77 | 0.51 | 0.2 | 0.6 | -0.16 | -0.06 |
| C[C@@H](c1ncncc1F)[C@](O)(Cn1cncn1)c1ccc(F)cc1F [Voriconazole] | 11.9 ± 0.18 | -11.6 | 0.27 | -2.55 | -0.12 | 12.8 | 1.96 | 1.93 | 10.2 | 9.96 | 16.4 | 6.37 | 16.6 | 41.5 | 14.4 | 5.58 | 16.5 |
| CC1(C)S[C@@H]2[C@H](NC(=O)C(C(=O)O)c3ccccc3)C(=O)N2[C@H]1C(=O)O (some centres undefined) [Carbenicillin disodium] | 12.53 ± 0.098 | 0.19 | 0.64 | -0.23 | -0.46 | – | -0.26 | -0.02 | 0.66 | -0.53 | -0.3 | -0.49 | 0.36 | -0.53 | 0.12 | -0.76 | -0.61 |
| Nc1nc2[nH]cc(CCc3ccc(C(=O)N[C@@H](CCC(=O)O)C(=O)O)cc3)c2c(=O)[nH]1 [Pemetrexed] | 14.85 ± 0.13 | 3.89 | -9.06 | 1.61 | -1.55 | 5.02 | 0.04 | -3.17 | -4.62 | 2.15 | -7.46 | 2.81 | 4.74 | 0.42 | -4.52 | -3.17 | -1.01 |
| Cn1c([N+](=O)[O-])cnc1COC(N)=O [Ronidazole] | 12.5 ± 0.033 | 1.22 | -0.37 | -0.01 | 0.01 | -1.34 | -0.22 | -0.82 | -1.32 | -1.13 | -0.8 | -0.38 | -0.68 | -0.96 | -0.57 | -0.5 | -0.24 |
| Cc1cc(-n2c(=O)[nH]c(=O)n(C)c2=O)ccc1Oc1ccc(SC(F)(F)F)cc1 [Toltrazuril] | 12.53 ± 0.12 | 0.02 | -0.11 | -0.15 | -0.51 | 0.2 | -0.65 | -0.18 | 0.1 | 0.29 | -0.14 | 0.24 | 0 | -0.31 | -0.45 | -0.13 | 0.28 |
| CC1=C(C(=O)O)N2C(=O)[C@@H](NC(=O)[C@H](N)c3ccc(O)cc3)[C@H]2SC1 [Cefadroxil hydrate] | 12.1 ± 0.2 | 0.8 | -0.99 | -0.28 | -0.62 | 0.01 | -0.23 | -0.09 | -0.79 | -0.04 | -0.45 | -0.19 | -0.42 | -0.45 | -0.39 | -0.5 | -0.33 |
| COc1ccc(C2CNC(=O)C2)cc1OC1CCCC1 (centres undefined) [Rolipram] | 12.4 ± 0.3 | 0.66 | 0.33 | -0.37 | -0.09 | -0.68 | -0.29 | 0.28 | -0.73 | -0.85 | -0.35 | -0.38 | -0.57 | -1.22 | -0.22 | -0.59 | -0.71 |
| CCOC(=O)C1=C[C@@H](OC(CC)CC)[C@H](NC(C)=O)[C@@H](N)C1 [Oseltamivir Phosphate] | 12.42 ± 0.039 | 1.28 | -0.5 | 0.45 | -1.55 | – | -0.72 | 0.27 | -0.4 | -0.98 | -1.29 | 0.28 | -0.07 | 0.29 | -1.09 | -0.21 | 0.24 |
| Cc1cc(NS(=O)(=O)c2ccc(N)cc2)no1 [Sulfamethoxazole] | 12.4 ± 0.24 | -0.28 | 0.51 | 0.5 | -0.2 | -0.46 | 0.02 | 0.08 | 0.18 | -0.16 | 0.65 | 0.5 | 1.04 | -0.58 | -0.13 | -0.02 | -0.41 |
| C=C[C@H]1CN2CC[C@H]1C[C@@H]2[C@@H](O)c1ccnc2ccc(OC)cc12 [Quinidine sulfate] | 12.4 ± 0.13 | -1.18 | 1.1 | 2.41 | -1.29 | 0.89 | 0.61 | 2.28 | 1.23 | -0.47 | 0.08 | 1.36 | 1.39 | 1.12 | 0.61 | 1.53 | 2.36 |
| CN(C)CCN1C(=O)c2cccc3cc(N)cc(c23)C1=O [Amonafide] | 12.29 ± 0.1 | 0.47 | 0.34 | -0.4 | -1.14 | 0.02 | -0.78 | 1.08 | -0.01 | -0.59 | -0.24 | -0.12 | 0.2 | -0.38 | -0.09 | 0.44 | -0.08 |
